Measurements as given in PubChem BioAssay AID1745845 (National Center for Advancing Translational Sciences (NCATS), 2022).
Hit rate of the full screen: of about 360,000 compounds, about 2,600 (0.72%) were called active. A call without a number means that no potency is given here. Another 5% or so got no clear call; they are omitted. This is one part of a sample in which actives are shown more often than they occur. Calls come from the whole dose curve; as a rule, active = well fitted inhibition curve with a large enough effect; inconclusive = small, poorly fitted or top-dose-only effect; inactive = no such curve, though single readings can be large or run the other way.

Assay: Primary qHTS for Inhibitors of ATXN expression; note: nearly all actives have a fitted effect of over 55% in size
Conditions: HEK-293 ATXN2-luciferase reporter, luminescence, 24 h; series mostly up to 57 µM
Description: University of Utah School of Medicine, Salt Lake City, Utah
Spinocerebellar ataxia type 2 (SCA2) is a multisystem neurodegenerative disease caused by a dominantly acting mutation leading to expansion of a polyQ domain in the ataxin-2 protein (ATXN2). SCA2 patients develop progressive ataxia and later lose function in other neuronal systems. Prominent parkinsonian signs develop in some patients. Like many neurodegenerative disorders, no symptomatic or disease-modifying treatments are known.
The primary objective of the proposed research is to identify compounds inhibiting ATXN2 expression and to test them for efficacy in SCA2 mouse models. We have developed a cell-based assay paired with an in vivo mouse model using identical luciferase expression constructs. This approach takes advantage of an ATXN2-luciferase transgene, with the luciferase gene flanked by the upstream and downstream portions of the ATXN2 gene. Here we describe a 5-7 dose quantitative high thoroughput screen (qHTS) for compounds lowering ATXN2 expression. We screened the NIH Molecular Libraries Small Molecule Repository (MLSMR) and NCGC's mechanistically annotated (MIPE) and drug repurposing (NPC) collections of compounds for lowering expression of an ATXN2-luciferase reporter in HEK-293 cells. The assay is a multiplexed cell viability assay to ensure target reduction in the absence of cytotoxicity. Secondary qHTS assays included a CMV-luciferase reporter expressed in HEK-293 cells as well as a biochemical assay using recombinant luciferase to detect inhibitors of the reporter enzyme. Compounds that inhibit ATXN2 expression but is not cytotoxic were selected for confirmatory and secondary screens.
PROTOCOL TABLE (as described by Inglese J, Shamu CE and Guy RK. 2007)
SEQUENCE No. (e.g., 1, 2, 3, etc.); […] (e.g., Cells, Incubation, Reagent, etc.); VALUE; DESCRIPTION.
1; Cells; 4 uL; white, solid bottom, 1536-well Greiner assay plate.
2; Incubation; 2 hr; 37 degree C in 5% humidified CO2.
3; Compounds; 23 nL; Kalypsis pintool (Wako USA) equipped with a 1536-well pin head.
4; Incubation; 24 hr; 37 degree C in 5% humidified CO2.
5; Reagent; 1 uL; Gly-Phe-7-Amino-4-trifluoromethylcoumarin.
6; Incubation; 30 min; 37 degree C in 5% humidified CO2.
7; Detection; Fluorescence; ViewLux plate reader (PerkinElmer).
8; Reagent; 3 uL; SteadyGlo luciferase solution (Promega).
9; Incubation; 5 min; room temperature.
10; Detection; Luminescence; ViewLux plate reader (PerkinElmer).
NOTES (numbers refer to Sequence numbers above)
1. S2 cells expressing ATXN2-luciferase reporter were suspended in phenol-red free DMEM and dispensed in assay plates using a Multidrop Combi dispenser (Thermo Fisher Scientific).
2. Assay plates were incubated. Evaporation was prevented by covering assay plates with metal lids containing holes to allow gas diffusion.
3. Compounds were added in a dose response manner with the final concentrations of 57, 11.4, 2.28, 0.46, 0.091, 0.018, 0.0037 uM. Vehicle-only plates, with DMSO being pin-transferred to columns 5-48, were inserted uniformly at the beginning and the end of each library to monitor and record any shifts in assay performance.
5. 125 uM Gly-Phe-7-Amino-4-trifluoromethylcoumarin (MP Biomedicals) working concentration was used at a final concentration of 25 uM.
7. To assess cell viability; the assay plates were read using the ViewLux high-throughput CCD imager (PerkinElmer), wherein single end-point fluorescence measurement was acquired (excitation 405/10; emission 540/25 nm).
8. Detection reagent SteadyGlo Luciferase (Promega) was added to the assay plate.
10. Luminescence is then measured on the ViewLux imager equipped with a clear emission filter using a 2 sec exposure. All screening operations were performed on a fully integrated robotic system (Kalypsys) containing one RX-130 and two RX-90 anthropomorphic robotic arms (Staubli).
[…]
Potency is the fitted concentration of half-maximal effect.

SMILES | Potency
O=C(OCCN1CCOCC1)c1cccnc1Nc1cccc(C(F)(F)F)c1 | inactive
C=C1C(=CC=C2CCC[C@]3(C)[C@@H]([C@H](C)C=C[C@H](C)C(C)C)CC[C@@H]23)C[C@@H](O)C[C@@H]1O | inactive
CCc1c2c(nc3ccc(O)cc13)-c1cc3c(c(=O)n1C2)COC(=O)[C@]3(O)CC | 0.0061 µM (active)
COCOCCn1cc(CN2CCS(=O)(=O)N(Cc3ccc(-c4ccc(OC)cc4)cc3)C(CC(C)C)C2=O)nn1 (stereo not given) | 28.2 µM (active)
O=C(CC(NCc1cccnc1)C(=O)O)Nc1ccc(O)cc1 (stereo not given) | inactive
COc1cccc(CNC(=O)C(=O)NCC(c2cccs2)S(=O)(=O)c2ccccc2)c1 (stereo not given) | inactive
O=c1c2ccccc2ncn1/N=C/c1ccccc1 | inactive
COc1ccc(Cc2nnc(SC)[nH]c2=O)cc1 | inactive
CCCN1CCN(CCCNC(=O)Cn2nc(CC)n3c(cc4occc43)c2=O)CC1 | inactive
NC(=O)C1CCN(C(=O)c2cccc(NC(=O)c3nsc4ccccc34)c2)CC1 | inactive
COC(=O)c1sc(NC(=O)c2ccc(OC)cc2OC)nc1C | 2.24 µM (active)
COc1ccc(CNC(=O)CSc2nc3ccccc3nc2Cc2ccccc2)cc1 | inactive
COc1ccc(S(=O)(=O)NCCSc2nnnn2-c2ccccc2)cc1 | inactive
Cc1ccc(S(=O)(=O)c2c(Nc3cccc(Cl)c3)sc(C(=O)c3ccc4c(c3)OCO4)c2N)cc1 | inactive
OC(c1ccc(Cl)cc1)c1ncc(-c2ccc(Cl)cc2)[nH]1 (stereo not given) | inactive
CC(=O)N1CCCc2cc(S(=O)(=O)N3CCCC(C(=O)N4CCN(c5cccc(Cl)c5)CC4)C3)ccc21 (stereo not given) | 28.2 µM (active)
CCCCCCCCn1c2c(c(=N)c3c1CCC3)CCCC2 | 0.891 µM (active)
CC(C)C[C@H]1CNC(=S)N1C[C@H]1CCCN1C[C@H](Cc1ccc(O)cc1)N1C[C@H](Cc2ccc(O)cc2)N(CC2CCCCC2)C1=S | 28.2 µM (active)
CSc1ncnc2c1ncn2CCCNCC1CCCCC1 | inactive
CC1(C)OC(=O)C2=C(C[C@@H](C3CCCCC3)O[C@@H]2c2ccc(Cl)cc2)O1 | inactive
COc1ccc(C(=O)COC(=O)CCCC(=O)Nc2cc(C(F)(F)F)ccc2Cl)cc1 | inactive
CCCn1ccc2c(OCC(=O)NCc3ccc(F)cc3)cccc2c1=O | inactive
CC(CN1CCCCC1)OC(=O)c1ccccc1Cl (stereo not given) | inactive
CN(O)C(=S)c1ccccc1 | 3.98 µM (active)
COc1ccc2cc1Oc1ccc(cc1)C[C@H]1c3cc(c(OC)cc3CCN1C)Oc1c(O)c(OC)cc3c1[C@H](C2)N(C)CC3 | 25.1 µM (active)

SMILES | Potency
Cc1ccc(/C=N/NC(=O)C2=NNC(c3ccccc3)(c3ccccc3)C2)c(O)c1 | 3.16 µM (active)
COc1ccc(/C=C2/SC(=O)N(CCCCCC(=O)Nc3ccccc3C(=O)O)C2=S)cc1 | 10 µM (active)
COc1ccc(C2CC(c3ccc([N+](=O)[O-])cc3)=NN2C(C)=O)cc1 (stereo not given) | inactive
CON=C(C(=O)N[C@@H]1C(=O)N2C(C(=O)OCOC(=O)C(C)(C)C)=C(C=Cc3scnc3C)CS[C@H]12)c1csc(N)n1 | inactive
CC(C)(C)c1nc(-c2cccc(NS(=O)(=O)c3c(F)cccc3F)c2F)c(-c2ccnc(N)n2)s1 | inactive
CCOC(=O)Cn1c(=O)n(-c2ccccc2OC)c2nc(-c3cccc(F)c3)nc(C(N)=O)c21 | inactive
CCC(=O)N1CCc2cc(Br)cc(S(=O)(=O)CCC(=O)NCc3ccccc3OC)c21 | inactive
CCCS(=O)(=O)N1CCC(n2c(C(F)(F)F)nc3cccnc32)CC1 | inactive
COc1cccc(NC(=O)C2CCN(c3cc(C)nc4c(-c5ccc(Cl)cc5)c(C)nn34)CC2)c1 | inactive
CC=CC[C@@H](C)C(=O)[C@H]1C(=O)N[C@@H](C(C)C)C(=O)N(C)CC(=O)N(C)[C@@H](CC(C)C)C(=O)N[C@@H](C(C)C)C(=O)N(C)[C@@H](CC(C)C)C(=O)N[C@@H](C)C(=O)N[C@H](C)C(=O)N(C)[C@@H](CC(C)C)C(=O)N(C)[C@@H](CC(C)C)C(=O)N(C)[C@@H](C(C)C)C(=O)N1C | inactive
CC(O)CNCCOc1cccc(Oc2ccccc2)c1 (stereo not given) | inactive
COc1cc(/C=N/NC(=O)c2cc(-c3ccccc3C)nc3ccccc23)cc(OC)c1O | inactive
Cc1nc2ccccc2nc(C)c1=NOCc1ccc(Cl)cc1Cl | inactive
COc1ccc(/C=C2\SC(=O)N(CCC(=O)NC3CCS(=O)(=O)C3)C2=O)cc1 (stereo not given) | inactive
O=C(/C=C/Sc1ncn[nH]1)c1ccc(Cl)cc1 | 25.1 µM (active)
COc1ccccc1N1CCN(c2ncnc3onc(-c4ccc(F)cc4)c23)CC1 | inactive
COc1ccc(-c2c(C)c3ccc(O)c(CN4CCCC4)c3oc2=O)cc1OC | inactive
COc1ccc(OC)c(CNC(=O)Cn2nc(C)c3c(C)n(-c4ccccc4)nc3c2=O)c1 | inactive
CCCCCc1c(-c2ccc(OC)c(OC)c2)ncn1CCc1ccccc1OC | inactive
Cc1ccccc1-n1c(=O)c2ccccc2n(Cc2ccc(F)cc2)c1=O | inactive
CCS(=O)(=O)N1CCc2cc(C(=O)NCc3ccc(OC)cc3)ccc21 | inactive
O=C(OCC(O)CO)c1ccccc1Nc1ccnc2c(C(F)(F)F)cccc12 (stereo not given) | inactive
CNC(=O)c1ccsc1NC(=O)c1ccc(S(=O)(=O)N2CCOCC2)cc1 | inactive
CCOC(=O)c1cc2c(=O)n3ccccc3nc2n(Cc2ccco2)c1=NC(=O)c1ccc(F)cc1 | inactive
CCCCC[C@H](C)N1C[C@@H](COCc2ccccc2)Oc2cc(N3CC[C@@H](N(C)C)C3)ccc2S1(=O)=O | 31.6 µM (active)
